In PubChem BioAssay (NCATS) one finds Potency data, which are given here for 40 compounds.

SMILES strings stand for the structures. Activity calls are given as the source filed them. The rule behind the calls is not given here. Where only a bound is given, the exact number is not on record here.
Potency is the fitted concentration of half-maximal effect.

The assay has as its system HIV-1 nucleocapsid protein NCp7 (binding to TG oligonucleotide). Put plainly: HIV Nucleocapsid (AID 346).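 Note: potency is for inhibitors that block NC binding and lower polarization.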 The conditions noted are these: HIV-1 NC / fluorescein-TGTGTGTG probe, fluorescence polarization. The method, boiled down:
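Reagents dispensed (10 nM TG4xF, 100 nM HIV-1 NC), plates spun, compounds pin-transferred, then incubated 1 hr at room temperature before FP imaging. Buffer: Hepes pH 7.5, 250mM NaCl, 1uM ZnCl2, 100 uM TCEP, 5 mM 2-mercaptoethanol.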
In the case of `COc1cccc(Nc2ncc3nc(-c4ccc(F)cc4)c(=O)n(CCC#N)c3n2)c1`, the Potency is > 4 µM (inactive).
In the case of `COC(=O)N1CCC2(CCCN(C(=O)Nc3ccc(OC)cc3)C2)CC1`, the Potency is > 20 µM (inactive).
Turning to `COc1ccc(CNc2ncncc2-c2c(C)noc2C)c(OC)c1`, the Potency was > 20 µM (inactive).
On to `COC(=O)N1CCC2(CCN(C(=O)Nc3ccccc3)CC2)CC1`, for which the Potency was > 20 µM (inactive).
For the compound `CN(C)Cc1ccccc1-c1cncnc1Nc1ccc(F)cc1`, the Potency is > 20 µM (inactive).
For `O=C(c1cc(C(F)(F)F)cc(C(F)(F)F)c1)N1CCC2(CC1)CN(c1ncccn1)C2`, the Potency was > 20 µM (inactive).
On to `COc1ccc(CNc2nc(-c3ccccc3CN(C)C)nc3ccccc23)c(OC)c1`, for which the Potency was > 20 µM (inactive).
Regarding `N#Cc1ccccc1-c1ccc2ncnc(NCc3cccs3)c2c1`, the Potency was > 20 µM (inactive).
Take `N#Cc1ccccc1-c1ccc2ncnc(NCCN3CCOCC3)c2c1`: the Potency is > 20 µM (inactive).
The result for `Cn1cccc1C(=O)N1CCC2(CCCN(C(c3ccccc3)c3ccccc3)C2)CC1` reads > 20 µM (inactive); that for `CN(C)c1nc(-c2cccc(NS(C)(=O)=O)c2)nc2ccccc12`, > 20 µM (inactive).
The result for `O=C(c1ccco1)N1CCC2(CC1)CN(C(c1ccccc1)c1ccccc1)C2` reads > 20 µM (inactive); that for `COc1ncc2nc(-c3cc(F)cc(F)c3)c(=O)n(CCC#N)c2n1`, > 20 µM (inactive).
In the case of `CS(=O)(=O)Nc1cccc(-c2nc(NCc3cccnc3)c3ccccc3n2)c1` it was > 20 µM (inactive).
`N#Cc1ccc(CN2CCC3(CC2)CCN(C(=O)c2cnccn2)CC3)cc1`: the Potency was > 20 µM (inactive).
Consider `CC(=O)NCCNc1cc(-c2ccccc2C)ncn1`, for which the Potency is > 20 µM (inactive).
Consider `O=C(Nc1cccc(F)c1)N1CC2(CCN(C(=O)c3cccc(F)c3)CC2)C1`, for which the Potency is > 20 µM (inactive).
Regarding `CN(C)Cc1ccccc1-c1cc(N(C)Cc2ccco2)ncn1`, the Potency was > 20 µM (inactive).
For the compound `Cc1noc(C)c1C(=O)N1CCC[C@@]2(CCN(C(c3ccccc3)c3ccccc3)C2)C1`, the Potency was > 4 µM (inactive).
Regarding `COCCn1c(=O)c(-c2ccccc2)nc2cnc(N3CCNCC3)nc21`, the Potency is > 20 µM (inactive).
Consider `FC(F)(F)c1ccccc1-c1nc(NC2CC2)c2ccccc2n1`, for which the Potency was > 20 µM (inactive).
For `Cc1cccc(CNc2ccnc(-c3ccc(C(=O)N(C)C)cc3)n2)c1`, the Potency was > 20 µM (inactive).
For the compound `COCC(=O)N1CCC2(CC1)CN(Cc1cc(C(F)(F)F)cc(C(F)(F)F)c1)C2`, the Potency was > 20 µM (inactive).
As for `N#CCCn1c(=O)c(-c2ccc(Cl)cc2)nc2cnc(Oc3ccccc3)nc21`, the Potency is > 20 µM (inactive).
Turning to `COc1cccc(Cn2c(=O)c(-c3cccc(C#N)c3)nc3cnc(N4CCOCC4)nc32)c1`, the Potency was > 20 µM (inactive).
As for `COc1ccccc1CN1CCC2(CC1)CCN(C(=O)c1cc(C(F)(F)F)cc(C(F)(F)F)c1)CC2`, the Potency is > 20 µM (inactive).
With `COCCn1c(=O)c(-c2cccc(C#N)c2)nc2cnc(Nc3ccccc3)nc21`, the Potency was 5.18 µM (active).
On to `Cc1noc(C)c1-c1cc(N2CCNCC2)ncn1`, for which the Potency was > 20 µM (inactive).
As to `COc1cccc(Cn2c(=O)c(-c3cccc(C#N)c3)nc3cnc(OC)nc32)c1`, the Potency was > 20 µM (inactive).
Regarding `COc1cccc(-c2ccc3ncnc(NCc4ccccc4)c3c2)c1`, the Potency was > 20 µM (inactive).
`c1nc(NC2CCNCC2)c2cc(-c3ccoc3)ccc2n1`: the Potency is > 20 µM (inactive).
Take `Cc1ccccc1-c1ccc2ncnc(N(C)C)c2c1`: the Potency is > 20 µM (inactive).
Turning to `COc1ccc(C(=O)N2CCC[C@@]3(CCN(C(=O)Nc4cccc(F)c4)C3)C2)cc1`, the Potency was > 20 µM (inactive).
Consider `CC(C)NC(=O)N1CCC2(CC1)CCN(C(=O)c1cc(C(F)(F)F)cc(C(F)(F)F)c1)CC2`, for which the Potency is > 20 µM (inactive).
Take `COc1ccc(-n2c(=O)c(-c3cccc(F)c3)nc3cncnc32)cc1`: the Potency was > 20 µM (inactive).
Regarding `CCNc1ncc2nc(C)c(=O)n(-c3ccc(OC)cc3)c2n1`, the Potency was > 20 µM (inactive).
On to `COCCn1c(=O)c(-c2ccc(F)cc2)nc2cnc(N(C)C)nc21`, for which the Potency is > 20 µM (inactive).
On to `CC(=O)N1CCC2(CCN(Cc3ccncc3)CC2)CC1`, for which the Potency was > 20 µM (inactive).
Turning to `Cc1ccccc1-c1cncnc1N(C)Cc1ccco1`, the Potency is > 20 µM (inactive).
Consider `COCCn1c(=O)c(-c2cn(C)c3ccccc23)nc2cncnc21`, for which the Potency was 11.9 µM (inactive).
